# Reference: PubChem BioAssay (Tox21)
# Records with an inconclusive call do not appear. Unmarked numbers belong to inactive results. Active and inactive are the calls of the source. Calls come from the whole dose curve.
# Test: qHTS assay for small molecules that induce genotoxicity in human embryonic kidney cells expressing luciferase-tagged ATAD5 - cell viability (AID 651634); note: nearly all actives have a fitted effect of over 25% in size
# Details: HEK293T ATAD5-luc cells viability, CellTiter-Fluor, 15.5 h; series mostly up to 83.3 µM; activity, negative = cytotoxicity: at the top concentration
# Excerpt: National Center for Advancing Translational Sciences [NCATS]
# NIH Chemical Genomics Center [NCGC]
# U.S. Environmental Protection Agency [EPA]
# National Institutes of Environmental Health Sciences [NIEHS]
# National Toxicology Program [NTP]
# U.S. Food and Drug Administration [FDA]
# Enhanced Level of Genome Instability Gene 1 (ELG1; human ATAD5) protein levels increase in response to various types of DNA damage. Using a luciferase reporter-gene tagged with ElG1, a cell-based assay [developed by Kyungjae Myung, NHGRI, NIH] was used to measure the induction of ATAD5 in human embryonic kidney cells (HEK293T). So, increase in luciferase activity can be used to identify the compounds that cause genetic stress. In addition to genotoxicity, these cells were also used to test for cytotoxicity by measuring the protease activity within live cells.
# Tox21 Assay Protocol Summary:
# For cytotoxicity screening, 2,000 cells in 5 uL/well were dispensed into white, solid-bottom 1536-well plates using a Multidrop Combi (Thermo Scientific) dispenser. Following transfer of 23 nL compound or DMSO vehicle by a pin tool, the plates were incubated 15.5 hr at 37C and 5% CO2. 1 ul CellTiter-Fluor reagent (Promega, Madison, WI) was then added to each plate and following 30 min incubation at 37C, fluorescence intensity was quantified on a ViewLux CCD-based plate reader.
# % is set by controls: 0 for no effect and ±100 for the full control effect; potency is the fitted concentration of half-maximal effect.
Structure (SMILES),"activity, negative = cytotoxicity",Potency
C=C(C)c1cccc(C(=C)C)c1,-6.05%,
CC1=CCC(=C(C)C)CC1,3.93%,
O=S(=O)(O)c1ccccc1/C=C/c1ccc(-c2ccc(/C=C/c3ccccc3S(=O)(=O)O)cc2)cc1,366%,
Cc1c2ccccc2c(C)c2c1ccc1ccccc12,-4.7%,
OC/C=C/CO,-11.6%,
CCCCC(CC)CN1CN(CC(CC)CCCC)CC(C)(N)C1 (stereo not given),-9.32% [at 39.1 µM],
COC(=O)c1ccccc1OC,16.1%,
CCC(CC)C(C)CCOC(C)=O (stereo not given),6.29%,
CCCCCCCCCCCCOC(=O)c1ccc(O)cc1,-28.1% [at 95.3 µM],
Clc1nnc(Cl)c2ccccc12,-19%,
COc1ccc(NC(=O)CC(C)=O)cc1,7.94%,
O=C1c2ccccc2C(=O)N1SC1CCCCC1,,inactive
FC(F)(F)c1cccc(Cl)c1,14.5%,
CNC(=O)c1ccccc1Sc1ccc2c(/C=C/c3ccccn3)n[nH]c2c1,,13.3 µM (active)
CC(C)(C)NSc1nc2ccccc2s1,11.1% [at 95.3 µM],
CC(=O)c1ccc(C(C)=O)cc1,-6.49% [at 95.3 µM],
CCOC(=O)NNc1ccc(N(CC)CC(C)O)nn1 (stereo not given),-8.87%,
C=C(CC)C(=O)c1ccc(OCC(=O)O)c(Cl)c1Cl,-23.2%,
OC1CCCc2ccccc21 (stereo not given),-6.92% [at 95.3 µM],
CCCCCCCC/C=C\CCCCCCCCN,4.11%,

Structure (SMILES),"activity, negative = cytotoxicity",Potency
COC(=O)Nc1nc2ccc(C(=O)c3ccccc3)cc2[nH]1,-19.7% [at 39.1 µM],
CC(C)CCOC(=O)/C=C/c1ccccc1,11.4% [at 95.3 µM],
CC(CCc1ccccc1)NCC(O)c1ccc(O)c(C(N)=O)c1 (stereo not given),,inactive
O=[N+]([O-])c1cccc(C(F)(F)F)c1,12.8% [at 95.3 µM],
Nc1cc(Cl)c(O)c(Cl)c1,400%,
NC(=S)NC(N)=S,17%,
O=C1C(c2[nH]c3ccc(S(=O)(=O)O)cc3c2O)=Nc2ccc(S(=O)(=O)O)cc21,,inactive
Nc1nc2c(ncn2COCCO)c(=O)[nH]1,-7.76% [at 39.1 µM],
CCO[Si](OCC)(OCC)OCC,-13.5% [at 95.3 µM],
CCCCCCCCCCCCCC[N+](C)(C)Cc1ccccc1,,69.6 µM (active)
C=Cc1cccc(C)c1,8.8%,
Cc1ccc(N/N=c2\c(=O)cc/c(=N\Nc3ccc(S(=O)(=O)O)cc3)c2=O)c(C)c1,,61.1 µM (active)
O=C1OC2(c3ccc(O)cc3Oc3cc(O)ccc32)c2ccc(N=C=S)cc21,176% [at 95.3 µM],
CCOC(=O)Cn1cccc1-c1nc(-c2ccc(OC)cc2)c(-c2ccc(OC)cc2)s1,7.97%,
CCC(C)[O-].CCC(C)[O-].CCOC(=O)/C=C(/C)[O-].[Al+3],1.99%,
COC1=C(OC)C(=O)C(CCCCCCCCCCO)=C(C)C1=O,3.89%,
CCn1c2ccccc2c2cc([N+](=O)[O-])ccc21,14.3%,
NC[C@H]1O[C@H](O[C@H]2[C@H](O[C@@H]3O[C@H](CO)[C@@H](O)[C@H]3O)C(O)[C@H](N)C[C@@H]2N)[C@H](N)[C@@H](O)[C@@H]1O (stereo not given in full),11.6% [at 39.1 µM],
Nc1nc(-c2ccccc2)cs1,-7.07%,
C=CC(C)(CCC=C(C)C)OC=O (stereo not given),17.8%,
